UDG counterscr: blocks uracil-DNA glycosylase in AID counter-screen; FRET deamination/UDG coupled assay, UDG read, 4 h; Potency, µM (titrated, usually from 115 µM), without a hit: at the highest dose activity change, negative = inhibition, actives largely listed as inhibitors; actives 0.14% (n = 91,000); AID 1347430; further: nearly all actives have a fitted effect of over 65% in size
AID inh: blocks human AID cytidine deaminase activity; Q9GZX7; AID deamination FRET fluorescence, UDG-coupled, 4 h; Potency, µM (doses to about 115 µM), actives largely listed as inhibitors; actives 0.32% (n = 91,000); AID 1347428; further: nearly all actives have a fitted effect of over 25% in size
Target sequence (Q9GZX7 whole entry, looked up): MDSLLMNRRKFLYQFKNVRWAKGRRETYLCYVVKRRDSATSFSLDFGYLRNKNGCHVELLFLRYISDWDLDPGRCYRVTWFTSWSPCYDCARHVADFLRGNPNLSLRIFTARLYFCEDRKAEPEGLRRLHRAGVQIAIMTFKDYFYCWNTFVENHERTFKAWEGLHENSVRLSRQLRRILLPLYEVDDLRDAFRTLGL
Active calls of the source: *; i = inactive; u = inconclusive; ! = repeats disagree; [ ] = remark or other dose. Only some compounds are listed: those with a hit (about 0.4% of all), similar ones and a draw of the others. The call rests on the fitted dose curve; in most records, active means well fitted curve in the direction sought with a large enough effect; inconclusive means small, poorly fitted or top-dose-only effect, or another doubt; inactive means no such curve, though single readings can be large; an effect the other way counts as inactive or inconclusive. On the % scale 0 is the no-effect control and ±100 the full control effect; potency means the concentration at half of the fitted maximal effect.

SMILES	UDG counterscr	AID inh
Brc1c(Br)c(Br)c2n[nH]nc2c1Br	7%	40µM*
Cc1cccc(Nc2nc(-c3ccccc3)cs2)c1C	-2%	i
CCc1ccc(-c2c(C)sc(N)c2C#N)cc1	-5%	i
CCN(CC)C(=O)c1ccc2c(c1)N(Cc1c(F)cccc1Cl)C(=O)c1ccccc1S2	-21%	71µM*
Cc1nnc(NC(=O)NCC(C)(C)N2CCN(C)CC2)s1	-2%	i
COC(=O)/C(C#N)=C\c1cc(Br)c(O)c(OC)c1	12%	i
CCOC(=O)N1CCN(C(=O)c2ccc(N3C(=O)CCS3(=O)=O)cc2Cl)CC1	-9%	i
c1coc(-c2nc(-c3ccc4c(c3)OCCCO4)cs2)c1	-5%	i
CCOc1ccc(-n2c(C)nc3cc(C(=O)NCCC4=CCCCC4)ccc32)cc1	0%	i
COc1ccc(NC(=O)c2ccc(C3Nc4ccccc4S(=O)(=O)N3)cc2)cc1OC (configuration not stated)	-1%	i
CCCCCc1ccc(-c2ccc(C(=O)O)cc2)cc1	-6%	i
COCCCNC(=O)c1oc2c(c1C)-c1nn(Cc3ccc(Cl)cc3)cc1CC2	-14%[57.5 µM]	i
Cc1ccc2nc(CN3CCN(S(=O)(=O)c4ccccc4)CC3)oc2c1	12%	i
Cc1ccc(CN2CCC(CNc3ncnc4onc(-c5ccc(Cl)cc5)c34)CC2)cc1	2%	i
Cc1nn(-c2ccc3nnc(C)n3n2)c2c1C(c1cccc(OC(C)C)c1)CC(=O)N2 (configuration not stated)	11%	i
CC(C)c1ccc(Nc2ncnc3onc(-c4ccc(F)cc4)c23)cc1	89µM*	u
CCCCn1nnnc1CSc1nnc(-c2ccccc2)n1-c1ccccc1	0%	i
CN(C)S(=O)(=O)c1ccc(NC(=O)CN2CCN(c3ccc(O)cc3)CC2)cc1	-1%	i
N#CCSc1sc(=S)sc1SCC#N	-7%	i
COc1ccc(S(=O)(=O)N(CC(=O)Nc2cccc(C(F)(F)F)c2)c2ccc(C)cc2)cc1	-11%	25µM*
CCOc1ccccc1NC(=O)C(=O)c1c[nH]c2c(CC)cccc12	-5%	i
COc1ccc(-c2nc3ccccc3n2Cc2ccc(Cl)cc2)cc1	u	45µM*
Cc1cccc(NC(=O)CN(C)S(=O)(=O)c2ccc3c(c2)c(=O)n(C)c(=O)n3C)c1	-5%	i
Oc1ccc(N=Cc2ccccc2OCc2ccccc2)cc1	u	14µM*
CN(C)c1ccc(/C=N/Nc2ccccc2Cl)cc1	-5%	i
SMILES	UDG counterscr	AID inh
CCOc1ccc(NC(=O)CC2Nc3cccc4cccc(c34)NC2=O)cc1 (configuration not stated)	u	50µM*
COc1ccccc1NC(=O)C1=C(C)Nc2nc(SC)nn2C1c1cccnc1 (configuration not stated)	5%	i
CCN(CC)c1ccc(/C=N/NC(N)=S)cc1	6%	i
Cc1nc2nc(SCC(=O)NCCc3ccc(Cl)cc3)nn2c(C)c1Cc1ccccc1Cl	-30%	35µM*
Cc1ccc(C)c(N2CCN(C(=O)c3cc4ccc5cccnc5c4[nH]3)CC2)c1	0%	u
C=C(C)[C@@H]1CCC2(COC(C)=O)CC[C@]3(C)C(CCC4[C@@]5(C)CCC(=O)C(C)(C)C5CC[C@]43C)C12 (some centres not stated)	-5%	i
Cc1ccc(C)c(N(C)C(=O)C2CCN(c3ncnc4c3nc3n4CCCCC3)CC2)c1	-10%	79µM*
Fc1ccc(C2C=C(c3ccccc3)NC(=S)N2)cc1 (configuration not stated)	0%	i
O=C(Nc1nnc(C2CC2)s1)c1ccc(Cl)c(S(=O)(=O)N2CCc3ccccc32)c1	-3%	i
COc1ccc(S(=O)(=O)N(CC(=O)NCc2ccccc2)c2ccc(C)cc2)cc1OC	-8%	i
COc1cc(NC(=O)c2cn(C3CCCC3)c(=O)c3c2c2ccccc2n3C)cc(OC)c1OC	1%	i
CCOc1ccc(NC(=O)CN(C)S(=O)(=O)c2ccc3c(c2)c(=O)n(C)c(=O)n3C)cc1	-12%	22µM*
O=C(c1cc(F)cc(F)c1)N1CCC(CCc2ccc(O)cc2)CC1	3%	i
CCn1cc(C(=O)N2CCN(c3cc(Cl)ccc3C)CC2)c2cc(OC)c(OC)cc2c1=O	-9%	i
O=C(NC(c1ccc(Cl)cc1)c1cccnc1)c1ccccc1 (configuration not stated)	0%	i
Cc1ccccc1-c1nc2ccc(NC(=O)C3CC3)cc2o1	6%	i
Cc1ccc(C)c(N2CCN(CCCNC(=O)c3ccc4nc(N5CCC(C)CC5)sc4c3)CC2)c1	u	32µM*
Cc1cc(N)c2ccccc2[n+]1CCCCCCCCCC[n+]1c(C)cc(N)c2ccccc21	89µM*	50µM*
Cc1ccc(C(=O)c2cn(Cc3ccccc3F)c3cc4c(cc3c2=O)OCO4)cc1	-6%	40µM*
Cc1ccc(N(CC(=O)N2CCC(C(N)=O)CC2)S(=O)(=O)c2ccc(Cl)cc2)cc1C	6%	i
C=C(C)C1CCC2(COC(=O)CCC(=O)O)CC[C@]3(C)C(CCC4[C@@]5(C)CCC(OC(=O)CCC(=O)O)C(C)(C)C5CC[C@]43C)C12 (some centres not stated)	8%	28µM*
CCCCN(CCCC)CC(O)Cn1cc(/C=C/C(=O)c2ccccc2)c2ccccc21 (configuration not stated)	-16%	32µM*
Cn1c(=O)c2c(-c3ccc(Cl)cc3)n(CCc3ccccc3)cc2n(C)c1=O	-18%	u
COc1ccccc1N1CCN(C(=O)c2cc3c(-c4ccccc4F)nn(C)c3s2)CC1	-13%	u
CCOc1ccc2nc(C)cc(Nc3ccccc3OCC)c2c1	u	79µM*
SMILES	UDG counterscr	AID inh
O=S(Cc1cccc(C(F)(F)F)c1)Cc1ccc(Cl)cc1Cl (configuration not stated)	-4%	i
COC(=O)c1ccccc1NC(=O)N1CC(C)Oc2ccc(C)cc21 (configuration not stated)	-1%	i
COc1ccc(OCCn2c(C3CC(=O)N(c4ccc(F)cc4)C3)nc3ccccc32)cc1 (configuration not stated)	-26%	u
COC(=O)Cc1c(C)c2ccc(O)cc2oc1=O	-2%	i
O=C(C1CC1)N(Cc1ccc2c(c1)CN(S(=O)(=O)c1ccc(F)c(F)c1)CCO2)c1ccccc1	89µM*	u
COc1ccccc1S(=O)(=O)Cc1ccc(C(=O)N2CCN(c3cc(Cl)ccc3C)CC2)o1	89µM*	u
COc1c(Cl)cc(C(=O)N(Cc2ccc(C)o2)C2CCS(=O)(=O)C2)cc1Cl (configuration not stated)	89µM*	i
COc1ccc(-c2nn(-c3ccccc3)cc2C2NC(=O)NC(C)=C2C(=O)OC(C)C)cc1OC (configuration not stated)	-7%	u
O=Cc1ccc(OCc2ccccc2Cl)cc1	-6%	i
COc1ccc(-c2nn(C)c3sc(C(=O)N4CCN(c5ccccc5F)CC4)cc23)cc1OC	89µM*	u
COc1cccc(C(=O)N(Cc2ccc(C)o2)C2CCS(=O)(=O)C2)c1 (configuration not stated)	6%	i
N#Cc1ccc(/C=C2\CCOc3cc(Br)ccc3C2=O)cc1	-4%	i
CCOc1ccc(-c2nn(-c3ccccc3)cc2C2NC(=O)NC(C)=C2C(=O)OC(C)C)cc1 (configuration not stated)	u	45µM*
